In PubChem BioAssay (NCI):
Compounds without any hit were thinned out: in the full panel of roughly 79,000, 15% have a hit. Calls of active or inactive are those of the source. Rule as the data show it: active = growth inhibition above about 70%; inactive = the rest.

Tests used:
[1] = NCI Yeast Anticancer Drug Screen. Data for the rad52 strain (AID 147);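 also: 0% = growth of vehicle-treated control cultures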; conditions: S. cerevisiae rad52 mutant growth inhibition, stronger effect = higher value
How it was run: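 Here a repair-compromised yeast strain receives each compound; its growth is then quantified and normalised to vehicle-only controls.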

[2] = NCI Yeast Anticancer Drug Screen. Data for the wt1 strain (AID 149);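 also: 0% = growth of vehicle-treated wt1 cultures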; conditions: S. cerevisiae wt1 strain (SPY 50644) growth inhibition, stronger effect = higher value
How it was run: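 Readout: yeast growth inhibition, normalised to vehicle controls, in the wt1 strain exposed to test compounds.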

[3] = NCI Yeast Anticancer Drug Screen. Data for the rad50EPP+ strain (AID 151);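 also: 0% = growth of vehicle-treated control cultures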; conditions: S. cerevisiae rad50 mutant strain, stronger effect = higher value
How it was run: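 Read-out is yeast growth inhibition relative to vehicle; cells used were the rad50EPP+ strain.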

[4] = NCI Yeast Anticancer Drug Screen. Data for the mgt1 strain (AID 153); conditions: S. cerevisiae mgt1 mutant growth inhibition, stronger effect = higher value
How it was run: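 Measured: inhibition of mgt1 yeast growth by compound, normalized to vehicle-treated cultures.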

[5] = NCI Yeast Anticancer Drug Screen. Data for the rad50 strain (AID 155);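 also: 0% = growth of vehicle-only cultures of the same strain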; conditions: S. cerevisiae rad50 strain growth inhibition, stronger effect = higher value
How it was run: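 Compounds were tested on a yeast strain with an engineered DNA damage repair alteration; the reported value is growth inhibition normalised to vehicle treatment.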

[6] = NCI Yeast Anticancer Drug Screen. Data for the mec2-1 strain (AID 157); conditions: S. cerevisiae mec2-1 strain, stronger effect = higher value
How it was run: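 Using mec2-1 yeast: add compound, measure growth, express inhibition versus vehicle-treated cultures.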

[7] = NCI Yeast Anticancer Drug Screen. Data for the rad14 strain (AID 159);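 also: 0% = growth of vehicle-treated control cultures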; conditions: S. cerevisiae rad14 strain growth inhibition, stronger effect = higher value
How it was run: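 Compound-treated yeast with a defined DNA-repair lesion; growth inhibition normalised to vehicle-treated cultures.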

[8] = NCI Yeast Anticancer Drug Screen. Data for the sgs1 mgt1 strain (AID 161);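 also: 0% = growth of cultures given vehicle only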; conditions: S. cerevisiae sgs1 mgt1 strain, stronger effect = higher value
How it was run: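 Yeast cells carrying a defined DNA-repair defect were exposed to test compounds. Growth inhibition was measured relative to vehicle-treated controls.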

[9] = NCI Yeast Anticancer Drug Screen. Data for the CLN2oe strain (AID 163);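 also: 0% = growth of vehicle-only control cultures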; conditions: S. cerevisiae CLN2oe strain, stronger effect = higher value
How it was run: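 Whole-cell yeast growth assay. A strain engineered for altered cell-cycle control received compound, and inhibition relative to vehicle-treated cultures was recorded.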

[10] = NCI Yeast Anticancer Drug Screen. Data for the cln2 rad14 strain (AID 165);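 also: 0% = growth equal to vehicle treated cultures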; conditions: S. cerevisiae cln2 rad14 strain, stronger effect = higher value
How it was run: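 Yeast strain cln2 rad14, bearing defects in cell cycle control and DNA repair, serves as the test system; values reflect growth inhibition compared with vehicle.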

[11] = NCI Yeast Anticancer Drug Screen. Data for the bub3 strain (AID 167); conditions: S. cerevisiae bub3 mutant strain, stronger effect = higher value
How it was run: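 Growth of a checkpoint-deficient yeast mutant is measured after compound exposure. Values represent inhibition relative to vehicle.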

[12] = NCI Yeast Anticancer Drug Screen. Data for the wt2 strain (AID 169);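 also: 0% = growth of vehicle-treated yeast cultures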; conditions: S. cerevisiae wt2 strain growth inhibition, stronger effect = higher value
How it was run: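 Treated yeast vs. vehicle-treated yeast: growth inhibition determined.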

[13] = NCI Yeast Anticancer Drug Screen. Data for the mlh1 strain (AID 171);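 also: 0% = growth of vehicle-treated control cultures of the same strain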; conditions: S. cerevisiae mlh1 strain growth inhibition, stronger effect = higher value
How it was run: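 A yeast strain with a defined genetic lesion serves as the test organism. Cultures receive compound or vehicle, and growth is measured.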

[14] = NCI Yeast Anticancer Drug Screen. Data for the sgs1 strain (AID 173);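 also: 0% = growth of vehicle-only control cultures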; conditions: S. cerevisiae sgs1 mutant, stronger effect = higher value
How it was run: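 A genetically defined yeast mutant is incubated with the test compound, and its growth is compared to that of the same strain given vehicle.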

[15] = NCI Yeast Anticancer Drug Screen. Data for the mlh1 rad18 strain (AID 175); conditions: S. cerevisiae mlh1 rad18 strain growth inhibition, stronger effect = higher value
How it was run: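 Steps: expose repair-defective yeast to compound; measure growth; express inhibition against vehicle-treated controls.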

[16] = NCI Yeast Anticancer Drug Screen. Data for the rad18 strain (AID 177); conditions: S. cerevisiae rad18 mutant growth inhibition, stronger effect = higher value
How it was run: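 Measured value is growth inhibition of a yeast strain bearing a DNA repair alteration, referenced to vehicle-treated cells.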

[17] = at 5.0 µM (retest, dose inferred, filed as 0.5)
[18] = at 50.0 µM (retest, dose inferred, filed as 5.0)

Measured: growth inhibition

NC(=S)N1N=C2c3ccccc3CC[C@H]2[C@@H]1c1ccc(Cl)cc1
inactive: [1]; at 1.2 µM 26% | [1]; at 3.7 µM 31% | [1]; at 11.0 µM 39% | [1]; at 33.0 µM 48% | [2]; at 1.2 µM 11% | [2]; at 3.7 µM 9% | [2]; at 11.0 µM 31% | [2]; at 33.0 µM 46% | [3]; at 1.2 µM -14% | [3]; at 3.7 µM -10% | [3]; at 11.0 µM -14% | [3]; at 33.0 µM 8% | [3]; at 100.0 µM 37% | [4]; at 1.2 µM 7% | [4]; at 3.7 µM -10% | [4]; at 11.0 µM 0% | [4]; at 33.0 µM 29% | [5]; at 1.2 µM -6% | [5]; at 3.7 µM -2% | [5]; [17] -20% | [5]; at 11.0 µM 29% | [5]; at 33.0 µM 36% | [6]; at 1.2 µM -17% | [6]; at 3.7 µM 9% | [6]; [17] 7% | [6]; at 11.0 µM 23% | [6]; at 33.0 µM 58% | [7]; at 1.2 µM -28% | [7]; at 3.7 µM -20% | [7]; at 11.0 µM -10% | [7]; at 33.0 µM -3% | [8]; [17] -15% | [9]; at 1.2 µM -6% | [9]; at 3.7 µM -10% | [9]; at 11.0 µM 18% | [9]; at 33.0 µM 42% | [10]; [17] 12% | [11]; at 1.2 µM -12% | [11]; at 3.7 µM 9% | [11]; [17] 34% | [11]; at 11.0 µM 26% | [11]; at 33.0 µM 46% | [12]; at 1.2 µM 8% | [12]; at 3.7 µM 14% | [12]; at 11.0 µM 11% | [12]; at 33.0 µM 35% | [13]; at 1.2 µM 2% | [13]; at 3.7 µM 2% | [13]; at 11.0 µM 28% | [13]; at 33.0 µM 51% | [14]; at 1.2 µM 22% | [14]; at 3.7 µM 33% | [14]; at 11.0 µM 46% | [14]; at 33.0 µM 67% | [15]; [17] 7% | [16]; at 1.2 µM 1% | [16]; at 3.7 µM 8% | [16]; at 11.0 µM -9% | [16]; at 33.0 µM 45%
active: [1]; at 100.0 µM 88% | [2]; at 100.0 µM 90% | [4]; at 100.0 µM 85% | [5]; [18] 78% | [5]; at 50.0 µM 83% | [5]; at 100.0 µM 85% | [6]; [18] 90% | [6]; at 50.0 µM 85.8% | [6]; at 100.0 µM 88% | [7]; at 100.0 µM 82% | [8]; [18] 79% | [8]; at 50.0 µM 84.8% | [9]; at 100.0 µM 86% | [10]; [18] 91% | [10]; at 50.0 µM 84.7% | [11]; [18] 93% | [11]; at 50.0 µM 83.2% | [11]; at 100.0 µM 89% | [12]; at 100.0 µM 89% | [13]; at 100.0 µM 89% | [14]; at 100.0 µM 91% | [15]; [18] 93% | [15]; at 50.0 µM 80.2% | [16]; at 100.0 µM 89%

O=c1[nH]c2c([N+](=O)[O-])cccc2c2ccccc12
active: [1]; at 100.0 µM 89% | [2]; at 100.0 µM 73% | [3]; at 100.0 µM 76% | [4]; at 100.0 µM 90% | [5]; [18] 80% | [5]; at 50.0 µM 96.2% | [5]; at 100.0 µM 95% | [6]; at 50.0 µM 96% | [6]; at 100.0 µM 89% | [7]; at 100.0 µM 86% | [8]; at 50.0 µM 96.8% | [10]; at 50.0 µM 93% | [11]; [18] 72% | [11]; at 50.0 µM 95% | [11]; at 100.0 µM 90% | [12]; at 100.0 µM 84% | [13]; at 100.0 µM 88% | [14]; at 100.0 µM 90% | [15]; at 50.0 µM 96.2% | [16]; at 33.0 µM 73% | [16]; at 100.0 µM 96%
inactive: [1]; at 1.2 µM -1% | [1]; at 3.7 µM 0% | [1]; at 11.0 µM 6% | [1]; at 33.0 µM 40% | [2]; at 1.2 µM -3% | [2]; at 3.7 µM -2% | [2]; at 11.0 µM -2% | [2]; at 33.0 µM 5% | [3]; at 1.2 µM 5% | [3]; at 3.7 µM 12% | [3]; at 11.0 µM 26% | [3]; at 33.0 µM 52% | [4]; at 1.2 µM -4% | [4]; at 3.7 µM -3% | [4]; at 11.0 µM -3% | [4]; at 33.0 µM 19% | [5]; at 1.2 µM 2% | [5]; at 3.7 µM -42% | [5]; [17] 7% | [5]; at 11.0 µM 33% | [5]; at 33.0 µM 53% | [6]; at 1.2 µM 0% | [6]; at 3.7 µM 0% | [6]; [17] 4% | [6]; at 11.0 µM 3% | [6]; at 33.0 µM 17% | [6]; [18] 52% | [7]; at 1.2 µM 2% | [7]; at 3.7 µM 5% | [7]; at 11.0 µM 12% | [7]; at 33.0 µM 24% | [8]; [17] 2% | [8]; [18] 51% | [9]; at 1.2 µM -13% | [9]; at 3.7 µM -15% | [9]; at 11.0 µM -16% | [9]; at 33.0 µM -29% | [9]; at 100.0 µM 12% | [10]; [17] -13% | [10]; [18] 11% | [11]; at 1.2 µM -4% | [11]; at 3.7 µM -6% | [11]; [17] 3% | [11]; at 11.0 µM 0% | [11]; at 33.0 µM 28% | [12]; at 1.2 µM -2% | [12]; at 3.7 µM 6% | [12]; at 11.0 µM -1% | [12]; at 33.0 µM 12% | [13]; at 1.2 µM -2% | [13]; at 3.7 µM -2% | [13]; at 11.0 µM 0% | [13]; at 33.0 µM 18% | [14]; at 1.2 µM -2% | [14]; at 3.7 µM 0% | [14]; at 11.0 µM 7% | [14]; at 33.0 µM 40% | [15]; [17] 4% | [15]; [18] 41% | [16]; at 1.2 µM 3% | [16]; at 3.7 µM 9% | [16]; at 11.0 µM 26%
